This is an account of results in PubChem BioAssay (NCATS).

Molecules are shown by their SMILES. Results filed as inconclusive are left out. The source made the active and inactive calls. Unless noted, calls come from the whole dose curve; as a rule, active = well fitted curve in the direction sought with a large enough effect; inconclusive = small, poorly fitted or top-dose-only effect, or another doubt; inactive = no such curve, though single readings can be large; an effect the other way counts as inactive or inconclusive.

Assay [1] addresses Lysosomal acid glucosylceramidase (Homo sapiens) (UniProt P04062). Briefly: Glucocerebrosidase-p2 (AID 348; in the data active = potency below about 10 µM; note: potency is the fitted concentration of half-maximal effect). To be noted: purified GBA, blue fluorogenic substrate, 40 min. The procedure, abridged:
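Compounds titrated from 0.6 nM upwards against 0.2 nM enzyme in pH 5.9 citric acid/KH2PO4, taurocholate, tween-20; blue fluorogenic substrate 80 uM, 40 min room temperature, stopped and read Ex 365/Em 440 for AC50.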

For assay [2], the target named is Cytochrome P450 1A2 (Homo sapiens) (UniProt P05177). Description: p450-cyp1a2 (AID 410; calls by dose curve; note: potency is the fitted concentration of half-maximal effect). To be noted: recombinant CYP1A2, luciferin-ME demethylation, luminescence; series mostly up to 57 µM. The method, boiled down:
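Human CYP1A2 (20nM) demethylated Luciferin-ME at its Km (100uM) in 100mM KPO4. After 10 min compound preincubation, NADPH regeneration ran the reaction 60 min at room temperature. Luciferin was read by luminescence, normalized to 57 uM furafylline.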

Assay [3] deals with Glucocorticoid receptor (Homo sapiens) (UniProt P04150). Briefly: GR-GFP Redistribution (AID 450;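 active = compounds whose dose series gives a full or clear partial fitted curve of increased nuclear translocation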; note: potency is the fitted concentration of half-maximal effect). To be noted: U2OS GR-GFP nuclear translocation, laser cytometry, 2 h.
Assay [4] shares this target. Briefly: GR-EFC Redistribution (AID 451; calls by dose curve; note: potency is the fitted concentration of half-maximal effect). To be noted: CHO-K1 GR-EFC translocation, beta-gal luminescence, 2 h. The method, boiled down: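 Translocation of GR-ED fusion to nuclear EA restores b-gal, read by luminescence after 1 h room-temperature detection. Engineered CHO-K1 biosensor cells, 1,000/well, exposed 2 h at 37 C to titrations up to 46 uM final.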
The target of assay [5] is 3',5'-cyclic-AMP phosphodiesterase 4B (Homo sapiens) (UniProt Q07343). Description: qHTS Assay for Inhibitors of PDE-IV (AID 607; active = well fitted activation curve with a large enough effect in the main read-out, with a control signal flat, not every such curve was filed as active; note: % of control where 0% means no effect). To be noted: HEK293 ACTOne CNG channel cells, membrane potential fluorescence; series mostly up to 22.9 µM. The procedure, abridged: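 Cell-based read-out of cAMP via a modified cyclic nucleotide-gated channel and membrane potential dye (535/590 nm) in HEK293 cells expressing PDE4 endogenously. Compounds tested up to 22.9 uM final; 100 uM RO 20-1724 reference.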

Assay [6] addresses Cytochrome P450 3A4 (Homo sapiens) (UniProt P08684). Briefly: qHTS Assay for Inhibitors and Substrates of Cytochrome P450 3A4 (AID 884). Note: nearly all actives have a fitted effect of over 50% in size. Note: potency is the fitted concentration of half-maximal effect. To be noted: recombinant CYP3A4, Luciferin-PPXE luminescence; series mostly up to 57.1 µM. The method, boiled down:
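20 nM human CYP3A4 with 25 uM Luciferin-PPXE (at KM) in 200 mM KPO4, preincubated 10 min with compound; NADPH regeneration started a 60 min RT reaction. Luciferin detected by luminescence, normalized to 57 uM ketoconazole as full inhibition.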
A general note: Quantitative high-throughput screening tests each substance at several concentrations.

The nature of assay [7]: qHTS Assay for Identification of Small Molecule Agonists for Hypoxia Response Element Signaling Pathway (AID 914; active = well fitted activation curve with a large enough effect in the signal ratio, with a control signal flat, not every such curve was filed as active; the % refers to the signal ratio; note: potency is the fitted concentration of half-maximal effect). The note with it: ME-180 HRE-bla reporter, beta-lactamase ratio, CoCl2, 17 h; activation: stronger effect = higher value. The procedure, abridged:
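HRE-bla ME-180 cells, overnight plating in Opti-MEM with 0.5% dialyzed FBS; cpd titration + EC50 CoCl2, 17 h, 37 degrees Celsius; CCF4 2.5 h RT; 460/530 nm ratio; AC50.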

The nature of assay [8]: qHTS Assay for Lipid Storage Modulators (AID 1519; calls by dose curve). To be noted: Drosophila S3 cells, BODIPY lipid droplet/cell ratio, laser cytometry, cells loaded with oleic acid; for activity change, negative = inhibition: at 57.5 µM (top of the series). The procedure, abridged: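 Cells seeded at 5,000 per well were treated with compounds over a concentration series and loaded with oleic acid (400 uM, as added). Lipid droplet fluorescence (488 nm excitation, 500-530 nm channel) was read by laser-scanning cytometry and normalized to 20 uM Triacsin C.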

Assay [9] deals with Dual specificity protein kinase CLK4 (Homo sapiens) (UniProt Q9HAZ1). Description: qHTS Assay for Inhibitors of CDC-like Kinase 4 (Kinase-Glo Assay) (AID 1770). Note: nearly all actives have a fitted effect of over 65% in size. Note: potency is the fitted concentration of half-maximal effect. The note with it: recombinant Clk4, Kinase-Glo ATP depletion luminescence; series mostly up to 66.7 µM. The method, boiled down: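 Inhibition was judged from remaining ATP, measured by Ultra-Glo luciferase bioluminescence after Clk4 (25 nM) had acted on RS peptide at 1 uM ATP for 4.5 hours, room temperature.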

Assay [10] has the same target. Briefly: qHTS Assay for Inhibitors of CDC-like Kinase 4 (ADP-Glo Assay) (AID 1771). Note: nearly all actives have a fitted effect of over 70% in size. Note: potency is the fitted concentration of half-maximal effect. To be noted: recombinant CLK4, ADP-Glo luminescence; series mostly up to 80 µM. The procedure, abridged: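 Clk4 (25 nM) was incubated 1 hr at room temperature with 100 uM RS repeat peptide and 1 uM ATP in buffer with 2 mM MgCl2, 0.5 mM EGTA, 2.5 mM DTT. ADP formed was quantified by ADP-Glo luminescence.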

For assay [11] the target is unchanged. Description: qHTS Assay for Inhibitors of CDC-like Kinase 4 (ADP-FP Assay) (AID 1795). Note: nearly all actives have a fitted effect of over 60% in size. Note: potency is the fitted concentration of half-maximal effect. The note with it: Transcreener ADP fluorescence polarization; series mostly up to 50 µM. The method, boiled down:
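Inhibition of ADP formation by 6.25 nM Clk4 is measured using 1 uM ATP and 100 uM RS repeat peptide over one hour. Produced ADP displaces a fluorescent tracer from antibody, lowering polarization.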

Assay [12] concerns the target Ubiquitin carboxyl-terminal hydrolase 1 (Homo sapiens) (UniProt O94782). Briefly: Inhibitors of USP1/UAF1: Pilot qHTS (AID 504865). Note: nearly all actives have a fitted effect of over 35% in size. Note: potency is the fitted concentration of half-maximal effect. To be noted: purified USP1/UAF1, Ub-rhodamine cleavage fluorescence; series mostly up to 54.9 µM. The method, boiled down: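 Kinetic fluorescence assay: 1nM USP1/UAF1, 15 min compound preincubation, then 150nM Ub-Rho; 480/540 nm.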
Assay [13] can be described thus: Primary qHTS for small molecule stabilizers of the endoplasmic reticulum resident proteome: Secreted ER Calcium Modulated Protein (SERCaMP) assay (AID 1508630). Note: % is set by controls: 0 for no effect and ±100 for the full control effect. To be noted: SH-SY5Y GLuc-SERCaMP (Gaussia luciferase released on ER calcium loss) secretion, thapsigargin, luminescence; series mostly up to 38.4 µM. The method, boiled down: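 GLuc-SERCaMP-expressing SH-SY5Y cells, pretreated 16 h with compound, are challenged with thapsigargin to empty ER calcium stores; after 4 h, coelenterazine is added directly to the medium and luminescence is imaged.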

In assay [14] the target is Mitogen-activated protein kinase 10 (Mus musculus) (UniProt Q61831). Description: JNK3 AlphaScreen Assay (AID 530; active = well fitted curve in either direction with a large enough effect, not every such curve was filed as active;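 note: kinase came from lysate of stimulated human HepG2 cells; signal reports phosphorylation of biotinylated GST-cJun 1-79 at Ser73 with 10 µM ATP; % is set by controls: 0 for no effect and ±100 for the full control effect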). To be noted: JNK3 lysate, c-Jun phosphorylation; series mostly up to 57.1 µM. The method, boiled down:
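Room-temperature AlphaScreen kinase assay; pre-activated HepG2 lysate as JNK3 source, biotin-GST-cJun(1-79) substrate, 10 uM ATP, compound 15 min preincubation.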
(In general: Alpha assays give light when donor and acceptor beads are brought close together.)

A short description of assay [15]: AP1 Signaling Pathway (AID 357; active = well fitted curve in either direction with a large enough effect, not every such curve was filed as active;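 note: ME-180 reporter cells stimulated with EGF at its EC50 level; % is set by controls: 0 for no effect and ±100 for the full control effect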). To be noted: ME-180 AP-1-bla reporter, EGF-induced, beta-lactamase ratio, 5 h; at 7.69 µM (top of the series) unless noted. The procedure, abridged: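 Beta-lactamase reporter under AP-1 response element, ME-180 background. Stimulus: EC50 EGF. Compound exposure 5 h, 37 °C. Detection: CCF4, 2.5 h RT, 460/530 nm. Values: AC50 from titration.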

The nature of assay [16]: NFAT Signaling Pathway (AID 444; active = well fitted curve in either direction with a large enough effect, not every such curve was filed as active;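 note: carbachol stimulus at about its EC50 of 1 µM final; % is set by controls: 0 for no effect and ±100 for the full control effect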). To be noted: Jurkat NFAT-bla M1, carbachol, beta-lactamase ratio, 5 h; at 7.69 µM (top of the series) unless noted. The procedure, abridged:
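Read-out: CCF4 FRET ratio (460 nm/530 nm) after 1 h RT dye loading, used for %activity and AC50 from titration series. Cells: Jurkat NFAT-β-lactamase/M1 line, treated with compound plus 1 uM carbachol for 5 h, 37 °C.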

Assay [17] can be described thus: Stat Signaling Pathway (AID 446; active = well fitted curve in either direction with a large enough effect, not every such curve was filed as active). To be noted: ME-180 SIE beta-lactamase reporter, IL-6 stimulated, 5 h; at 7.69 µM (top of the series) unless noted. The procedure, abridged:
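Reporter line: ME-180 cervical carcinoma, SIE-beta-lactamase. Treatment: compound with 40 pM IL-6, 5 hrs, 37 C, in low-serum OPTI-MEM with 10 mM HEPES pH 7.3. Detection: 460/530 nm fluorescence.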

Assay [18] has as its target Cytochrome P450 3A4 (Homo sapiens) (UniProt P08684). Description: qHTS Assay for Activators of Cytochrome P450 3A4 (AID 885). Note: nearly all actives have a fitted effect of over 65% in size. To be noted: recombinant CYP3A4, Luciferin-PPXE luminescence, 60 min; series mostly up to 57.1 µM. The procedure, abridged:
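Signal was normalized against complete inhibition by 57 uM ketoconazole. The reaction used 20nM CYP3A4 with 25uM Luciferin-PPXE, 10-min compound preincubation and a 60-min NADPH-supported step at RT.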

Assay [19] concerns the target Cytochrome P450 2C19 (Homo sapiens) (UniProt P33261). Briefly: qHTS Assay for Inhibitors and Substrates of Cytochrome P450 2C19 (AID 899). Note: potency is the fitted concentration of half-maximal effect; nearly all actives have a fitted effect of over 60% in size. To be noted: recombinant CYP2C19, luciferin-H EGE luminescence; series mostly up to 57.1 µM. The procedure, abridged:
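Luminescence readout of luciferin formed from 10uM Luciferin-H EGE (KM level) by 5 nM CYP2C19 in 50mM KPO4. 60 min NADPH-driven reaction at 37C after 10 min compound preincubation; data scaled to 57uM ketoconazole inhibition.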

Setting [20] is: measured here: cell count channel max response.
[21] abbreviates: measured here: lipid channel max response.

Sequence of Glucocorticoid receptor (Homo sapiens) (P04150 whole entry, looked up, the tested form may be a part): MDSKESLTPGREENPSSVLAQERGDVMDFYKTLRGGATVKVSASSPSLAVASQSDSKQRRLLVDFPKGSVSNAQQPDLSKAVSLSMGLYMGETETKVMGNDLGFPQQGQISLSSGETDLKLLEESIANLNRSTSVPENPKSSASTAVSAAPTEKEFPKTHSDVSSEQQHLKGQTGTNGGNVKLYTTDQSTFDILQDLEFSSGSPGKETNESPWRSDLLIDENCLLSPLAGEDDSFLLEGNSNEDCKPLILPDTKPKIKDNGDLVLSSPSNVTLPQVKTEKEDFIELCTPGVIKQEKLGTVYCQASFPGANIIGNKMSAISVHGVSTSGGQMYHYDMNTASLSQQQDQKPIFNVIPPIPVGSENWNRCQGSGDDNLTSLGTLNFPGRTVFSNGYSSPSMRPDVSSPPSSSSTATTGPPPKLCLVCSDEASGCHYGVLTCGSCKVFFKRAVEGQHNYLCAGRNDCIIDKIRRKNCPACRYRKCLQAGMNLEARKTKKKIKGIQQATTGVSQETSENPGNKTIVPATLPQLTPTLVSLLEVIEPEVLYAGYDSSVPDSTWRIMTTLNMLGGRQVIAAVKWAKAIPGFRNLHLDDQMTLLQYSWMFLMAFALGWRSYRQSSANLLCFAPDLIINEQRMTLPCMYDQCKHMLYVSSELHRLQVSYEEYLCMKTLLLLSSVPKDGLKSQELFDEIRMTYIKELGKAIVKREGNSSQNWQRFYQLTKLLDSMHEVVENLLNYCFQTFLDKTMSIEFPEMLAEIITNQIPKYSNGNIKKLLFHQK
Sequence of Cytochrome P450 1A2 (Homo sapiens) (P05177 whole entry, looked up): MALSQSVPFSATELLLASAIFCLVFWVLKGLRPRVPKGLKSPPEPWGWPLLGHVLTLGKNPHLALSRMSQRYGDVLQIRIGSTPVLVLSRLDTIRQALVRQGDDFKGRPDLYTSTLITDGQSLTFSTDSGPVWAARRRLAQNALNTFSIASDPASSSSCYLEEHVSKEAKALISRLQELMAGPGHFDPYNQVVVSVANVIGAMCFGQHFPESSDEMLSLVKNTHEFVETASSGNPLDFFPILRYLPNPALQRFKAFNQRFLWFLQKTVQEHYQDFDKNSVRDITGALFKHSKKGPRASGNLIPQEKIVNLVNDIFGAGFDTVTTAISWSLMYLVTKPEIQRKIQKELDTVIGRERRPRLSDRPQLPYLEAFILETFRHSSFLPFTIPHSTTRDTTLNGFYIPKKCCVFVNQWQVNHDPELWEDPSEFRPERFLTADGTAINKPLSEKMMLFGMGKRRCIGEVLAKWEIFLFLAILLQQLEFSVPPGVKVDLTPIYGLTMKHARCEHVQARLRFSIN
Sequence of 3',5'-cyclic-AMP phosphodiesterase 4B (Homo sapiens) (Q07343 whole entry, looked up): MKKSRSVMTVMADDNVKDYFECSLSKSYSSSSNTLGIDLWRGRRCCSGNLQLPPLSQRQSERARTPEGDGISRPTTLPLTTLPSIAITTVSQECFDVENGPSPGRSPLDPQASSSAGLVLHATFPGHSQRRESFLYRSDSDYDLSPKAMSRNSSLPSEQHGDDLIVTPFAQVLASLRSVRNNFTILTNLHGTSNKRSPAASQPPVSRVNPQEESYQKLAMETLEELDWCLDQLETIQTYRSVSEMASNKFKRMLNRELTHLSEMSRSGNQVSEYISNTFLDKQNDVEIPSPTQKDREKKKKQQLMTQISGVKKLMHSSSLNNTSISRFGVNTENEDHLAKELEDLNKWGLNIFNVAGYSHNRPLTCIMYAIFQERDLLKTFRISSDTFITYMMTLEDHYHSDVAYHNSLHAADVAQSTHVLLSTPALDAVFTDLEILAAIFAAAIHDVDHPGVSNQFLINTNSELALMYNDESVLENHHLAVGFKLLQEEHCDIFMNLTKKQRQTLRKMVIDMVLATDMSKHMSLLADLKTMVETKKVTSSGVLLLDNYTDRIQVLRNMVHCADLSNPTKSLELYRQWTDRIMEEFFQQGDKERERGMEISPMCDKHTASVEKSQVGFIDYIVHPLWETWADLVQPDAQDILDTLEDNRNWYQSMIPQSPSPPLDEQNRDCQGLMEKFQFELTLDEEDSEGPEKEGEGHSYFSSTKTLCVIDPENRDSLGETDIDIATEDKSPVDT
Sequence of Ubiquitin carboxyl-terminal hydrolase 1 (Homo sapiens) (O94782 whole entry, looked up): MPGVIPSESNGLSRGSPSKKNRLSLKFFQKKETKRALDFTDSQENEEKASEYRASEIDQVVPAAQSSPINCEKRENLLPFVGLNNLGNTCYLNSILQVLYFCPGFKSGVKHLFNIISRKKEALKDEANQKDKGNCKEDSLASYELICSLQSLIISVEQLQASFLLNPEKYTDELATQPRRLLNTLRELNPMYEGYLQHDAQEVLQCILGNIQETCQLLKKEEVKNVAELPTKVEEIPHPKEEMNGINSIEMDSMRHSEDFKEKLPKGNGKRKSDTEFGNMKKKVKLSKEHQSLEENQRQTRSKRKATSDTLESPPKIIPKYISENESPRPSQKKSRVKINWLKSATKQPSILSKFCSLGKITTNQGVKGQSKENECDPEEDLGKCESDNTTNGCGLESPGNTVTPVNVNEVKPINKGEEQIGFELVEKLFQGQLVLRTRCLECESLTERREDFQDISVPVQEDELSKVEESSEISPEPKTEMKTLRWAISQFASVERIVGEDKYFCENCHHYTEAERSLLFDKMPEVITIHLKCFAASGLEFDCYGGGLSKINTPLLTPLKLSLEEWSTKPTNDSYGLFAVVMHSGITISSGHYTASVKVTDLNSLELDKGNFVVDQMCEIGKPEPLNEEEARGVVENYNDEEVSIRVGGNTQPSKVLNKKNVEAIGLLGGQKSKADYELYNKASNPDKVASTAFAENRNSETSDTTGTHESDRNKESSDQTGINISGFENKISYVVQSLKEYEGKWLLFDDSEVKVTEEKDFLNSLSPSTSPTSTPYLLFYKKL
Sequence of Dual specificity protein kinase CLK4 (Homo sapiens) (Q9HAZ1 whole entry, looked up): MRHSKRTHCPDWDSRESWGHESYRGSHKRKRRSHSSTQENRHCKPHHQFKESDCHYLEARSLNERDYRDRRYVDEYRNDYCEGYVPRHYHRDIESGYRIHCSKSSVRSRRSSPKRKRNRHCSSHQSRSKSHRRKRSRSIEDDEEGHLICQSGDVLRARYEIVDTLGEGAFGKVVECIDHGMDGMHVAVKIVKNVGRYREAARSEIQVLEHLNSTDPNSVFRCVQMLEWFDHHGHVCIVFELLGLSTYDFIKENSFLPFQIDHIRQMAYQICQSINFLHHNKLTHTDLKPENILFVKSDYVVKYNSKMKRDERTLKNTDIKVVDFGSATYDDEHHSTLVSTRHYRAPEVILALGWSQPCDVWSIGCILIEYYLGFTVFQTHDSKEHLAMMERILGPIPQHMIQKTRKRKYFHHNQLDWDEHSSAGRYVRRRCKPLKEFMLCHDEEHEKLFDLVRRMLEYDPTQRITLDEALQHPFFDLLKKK
Sequence of Cytochrome P450 3A4 (Homo sapiens) (P08684 whole entry, looked up): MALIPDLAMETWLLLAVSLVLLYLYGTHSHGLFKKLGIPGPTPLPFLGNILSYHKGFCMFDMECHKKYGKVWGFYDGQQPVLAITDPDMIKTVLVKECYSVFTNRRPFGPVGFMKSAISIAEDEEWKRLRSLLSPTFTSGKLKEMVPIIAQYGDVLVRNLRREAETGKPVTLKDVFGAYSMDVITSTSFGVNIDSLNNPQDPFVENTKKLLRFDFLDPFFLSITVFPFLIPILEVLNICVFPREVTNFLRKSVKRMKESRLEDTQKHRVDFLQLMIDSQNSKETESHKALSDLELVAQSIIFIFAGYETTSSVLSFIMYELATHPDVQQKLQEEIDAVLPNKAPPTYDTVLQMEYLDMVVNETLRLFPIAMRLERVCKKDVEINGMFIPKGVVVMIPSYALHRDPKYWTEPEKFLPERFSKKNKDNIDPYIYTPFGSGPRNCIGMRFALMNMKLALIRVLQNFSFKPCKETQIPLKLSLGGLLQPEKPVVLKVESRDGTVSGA
Sequence of Lysosomal acid glucosylceramidase (Homo sapiens) (P04062 whole entry, looked up): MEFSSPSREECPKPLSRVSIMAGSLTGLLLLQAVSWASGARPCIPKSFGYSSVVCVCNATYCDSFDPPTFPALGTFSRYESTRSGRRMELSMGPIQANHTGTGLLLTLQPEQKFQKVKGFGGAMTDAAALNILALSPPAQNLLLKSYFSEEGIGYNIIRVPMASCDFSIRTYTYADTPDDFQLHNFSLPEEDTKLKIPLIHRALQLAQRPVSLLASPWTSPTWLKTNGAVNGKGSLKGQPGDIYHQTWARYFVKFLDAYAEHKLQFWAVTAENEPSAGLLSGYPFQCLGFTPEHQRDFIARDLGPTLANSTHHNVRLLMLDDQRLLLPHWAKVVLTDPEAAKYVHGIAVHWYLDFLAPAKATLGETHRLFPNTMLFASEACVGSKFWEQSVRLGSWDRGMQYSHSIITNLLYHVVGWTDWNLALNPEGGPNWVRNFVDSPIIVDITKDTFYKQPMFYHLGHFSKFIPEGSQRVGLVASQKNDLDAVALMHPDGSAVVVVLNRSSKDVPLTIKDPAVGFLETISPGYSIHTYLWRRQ
Sequence of Cytochrome P450 2C19 (Homo sapiens) (P33261 whole entry, looked up): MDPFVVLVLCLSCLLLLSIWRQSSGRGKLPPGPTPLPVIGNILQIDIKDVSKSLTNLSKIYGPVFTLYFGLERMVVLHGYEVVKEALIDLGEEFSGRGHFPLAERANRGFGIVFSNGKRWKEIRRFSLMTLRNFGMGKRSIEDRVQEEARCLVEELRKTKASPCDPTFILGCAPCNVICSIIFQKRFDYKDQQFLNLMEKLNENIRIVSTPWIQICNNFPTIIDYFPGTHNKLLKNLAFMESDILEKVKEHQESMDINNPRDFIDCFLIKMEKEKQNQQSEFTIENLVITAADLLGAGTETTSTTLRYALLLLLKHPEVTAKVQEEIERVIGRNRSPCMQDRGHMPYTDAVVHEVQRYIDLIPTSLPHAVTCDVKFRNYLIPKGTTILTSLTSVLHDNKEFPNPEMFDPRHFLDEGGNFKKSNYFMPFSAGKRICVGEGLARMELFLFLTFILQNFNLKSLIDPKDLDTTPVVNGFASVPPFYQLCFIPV

In the case of `CN1CCN(c2ncc3nc(-c4ccc(F)cc4)c(=O)n(Cc4cccs4)c3n2)CC1`, the Potency in [1] was > 11.4 µM (inactive); in assay [2] it was 25.1 µM (active); in assay [3], > 9.22 µM (inactive); in [4] it was > 46 µM (inactive); in assay [7] it was 3.16 µM (active). Also, the Potency entry in [5], in assay [6], in assay [9], in assay [10], in assay [11] and in [12] was “inactive” each time. For the same compound, in [13], the Potency result is “inactive”. In assay [8], the activity change, negative = inhibition was -3.43% (inactive). Besides, the max response in assay [8] (setting [20]) came to 8.36%; in assay [8] (setting [21]) it was 0.564%.

Turning to `COCCn1c(=O)cnc2cnc(Nc3ccccc3)nc21`, the Potency in [1] was > 11.4 µM (inactive); in [2] it was 1 µM (active); in [3], > 9.22 µM (inactive); in [4], > 46 µM (inactive); in [9], 3.55 µM (active); in [10] it was 3.16 µM (active). In addition, in [11], the Potency was 2.82 µM (active). Also, the call in [14] was inactive. The Potency entry in assay [5], in assay [12] and in assay [13] was “inactive” each time. The activity change, negative = inhibition in assay [8] was -9% (inactive). The max response was -2.6% in assay [8] (setting [20]) and -12.1% in assay [8] (setting [21]).

On to `Cc1ccccc1-c1nccc(NCc2cccs2)n1`, for which the activity change, negative = inhibition in assay [15] was -5.62% (inactive); in assay [16], 1.22% (inactive); in assay [8], 6.73% (inactive). Also, the Potency was 0.501 µM (active) in [2]; > 46 µM (inactive) in assay [3]; > 46 µM (inactive) in assay [4]; 2 µM (active) in [6]; 3.98 µM (active) in assay [19]; 25.1 µM (active) in assay [12]. The activity, negative = inhibition in [17] is 3.98% (inactive). In assay [14], the compound was called inactive. For the same compound, the Potency result in assay [5], in [18], in assay [9], in assay [10], in assay [11] and in assay [13] was “inactive” in each case. In addition, the max response was -2.46% in assay [8] (setting [20]) and 6% in assay [8] (setting [21]).
